# Sampled rows, rich in hits. Any-hit rate of the full collection: about 12%.
# RORgamma inh: blocks mouse ROR gamma transcriptional activity. Drosophila S2 Gal4-RORgamma UAS-luciferase reporter, 20 h. Potency, µM (series often up to 53.6 µM), for the others: at the highest dose activity change, negative = inhibition, usual class: inhibitors. 5.4% of 310,000 active; further: nearly all actives have a fitted effect of over 60% in size
#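 Compounds are pin-transferred onto Drosophila Schneider cells expressing a copper-inducible Gal4–ROR gamma transactivation domain fusion. After 1 hr, copper sulfate is added to 700 uM final; luciferase is read 20 hr later.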
# Gal4-VP16 FLuc: counter-screen for ROR gamma inhibitors: Gal4-VP16 reporter; Drosophila S2 Gal4-VP16 UAS-luciferase, luminescence, 20 h; Potency, µM (titrated, usually from 53.6 µM), inactives show at the highest dose activity, negative = inhibition, usual class: inhibitors; 3.5% of 310,000 active; AID 2546;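 further: Gal4-VP16 expression switched on by copper sulfate through the metallothionein promoter; nearly all actives have a fitted effect of over 50% in size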
# ALDH1A1 block: blocks purified human ALDH1A1 activity; Purified ALDH1A1, NADH fluorescence, propionaldehyde substrate; Potency, µM (top dose mostly 75.3 µM), inactives show at the highest dose activity, negative = inhibition, hits mostly inhibitors; 7.3% of 220,000 active; AID 1030; active means well fitted inhibition curve with a large enough effect, not every such curve was filed as active; inconclusive means small, poorly fitted or top-dose-only effect, or another doubt; inactive means no such curve, though single readings can be large or run the other way;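 further: plate controls were no enzyme wells and a reference inhibitor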
# Sfp PPTase inh: blocks B. subtilis Sfp PPTase activity | AID 1490 | Biochemical Sfp PPTase activity, qHTS | 3.5% of 310,000 active | Potency, µM, for the others: largest response in the series, negative = inhibition, most hits filed as inhibitors | Q9F4F7;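 further: the enzyme is Sfp with the accession as filed and its product quenches rhodamine fluorescence; 0% = enzyme reaction without inhibitor and -100% = no enzyme wells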
#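 Fluorescence-quenching assay: 15 nM Sfp-PPTase preincubated 15 min at room temperature with compound, then 5 uM rhodamine-CoA and 12.5 uM BHQ-2-labelled YbbR peptide added. Fluorescence (ex 525/em 598 nm) read at start and after 30 min; difference gives rate.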
# PLK1 PBD block: PLK1 (human) polo-box domain binding inhibition | 2.8% of 360,000 active | Plk1 PBD binding of FITC phosphopeptide, fluorescence polarization | P53350 | Potency, µM, inactives show max response, negative = inhibition, most hits filed as inhibitors | AID 720504; further: series mostly up to about 57 µM; nearly all actives have a fitted effect of over 65% in size
# Target sequence (P53350 whole entry, looked up, the tested form may be a part): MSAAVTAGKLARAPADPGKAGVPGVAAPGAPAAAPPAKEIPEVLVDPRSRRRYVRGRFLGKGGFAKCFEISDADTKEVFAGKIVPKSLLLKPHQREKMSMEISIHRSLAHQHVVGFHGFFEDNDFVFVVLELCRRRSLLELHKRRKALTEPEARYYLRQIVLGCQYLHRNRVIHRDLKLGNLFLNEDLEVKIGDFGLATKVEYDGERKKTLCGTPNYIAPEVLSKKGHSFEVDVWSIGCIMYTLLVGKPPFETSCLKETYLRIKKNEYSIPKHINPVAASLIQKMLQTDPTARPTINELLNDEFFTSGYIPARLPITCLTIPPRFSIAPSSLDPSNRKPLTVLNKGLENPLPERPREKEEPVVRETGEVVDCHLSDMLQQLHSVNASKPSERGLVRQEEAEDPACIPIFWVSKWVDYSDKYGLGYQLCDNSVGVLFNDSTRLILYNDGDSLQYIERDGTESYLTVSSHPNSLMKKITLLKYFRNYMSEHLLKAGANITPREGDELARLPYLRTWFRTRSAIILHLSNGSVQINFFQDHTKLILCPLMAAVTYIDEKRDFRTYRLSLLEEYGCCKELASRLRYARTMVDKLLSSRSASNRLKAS
# * = called active by the depositor; ? = inconclusive; / = no result shown; [ ] = remark or other dose. Unless noted, the call rests on the fitted dose curve; in most records, active means well fitted curve in the direction sought with a large enough effect; inconclusive means small, poorly fitted or top-dose-only effect, or another doubt; inactive means no such curve, though single readings can be large; an effect the other way counts as inactive or inconclusive. Unless noted, on the % scale 0 is the no-effect control and ±100 the full control effect; potency means the concentration at half of the fitted maximal effect.
SMILES,RORgamma inh,Gal4-VP16 FLuc,ALDH1A1 block,Sfp PPTase inh,PLK1 PBD block
O=C(C[C@H]1C[C@@H]2c3cc(NC(=O)c4cccnc4)ccc3O[C@@H]2[C@H](CO)O1)NCc1ccncc1,/,/,/,/,-10%
CC(C)(C)c1nc[nH]c(=O)c1Br,-22%,-12%,4%,7%,7%
COC(=O)CSc1nc(N2CCCCC2)c2c(c1C#N)CCCC2,-16%,11%,?,?,24µM*
CCOc1ccc(/C(O)=C2\C(=O)C(=O)N(c3cc(C)on3)C2c2ccccc2OC)cc1 (stereo not given),7%,-15%,22µM*,-8%,-6%
CCCCOC(=O)CCn1[nH]c(=O)c2ccccc2c1=O,27%,?,3%,14%,4%
CC1CCCCN1S(=O)(=O)c1ccc(C(=O)Nc2ccccc2-c2nc3ccccc3[nH]2)cc1 (stereo not given),-10%,4%,?,17%,-6%
O=c1c([N+](=O)[O-])c(N2CCCCCC2)c2ccccc2n1-c1ccccc1,5%,-6%,2%,11%,1%
COc1ccc(CCN2C(=S)N(C)C(=O)C2CC(=O)Nc2ccc(OC)cc2)cc1 (stereo not given),?,4%,4.5µM*,12%,-5%
O=C(CSC1=NC(=O)C(Cc2ccccc2)C(=O)N1)Nc1ncccn1 (stereo not given),-1%,-8%,0%,-5%,/
O=C(NC(=S)Nc1cc(C(F)(F)F)ccc1Cl)c1ccccc1,2.5µM*,?,25µM*,-27%,-6%
COc1ccc(CCN2CC(C(=O)NCCc3cnn(C)c3)CCC2=O)cc1 (stereo not given),6%,-2%,/,-1%,12µM*
Cc1ccc(S(=O)(=O)N2[C@@H](c3ccc(Br)cc3)C(C(=O)O)=CC[C@H]2c2ccc3c(c2)OCO3)cc1,/,/,/,/,-10%
O=C(N/N=C1/CCSC1)c1cc(Br)ccc1O,7.9µM*,-11%[10 µM],3%,7%,-15%
CN(CC(=O)Nc1ccc(Cl)cc1)Cc1cc(=O)n2ccsc2n1,13%,-11%,?,-1%,30µM*
COc1ccc2c(CC(=O)OCC(=O)Nc3ccc4c(c3)OCO4)coc2c1,1%,-7%,?,3%,17µM*
O=C1CC[C@H](NC(=O)c2ccccc2)C(=O)N1,/,/,10%[13.5 µM],/,/
Cc1ccc(S(=O)(=O)NCC(=O)N2CCC(C)CC2)cc1,?,0%,-4%,10%,30µM*
C=CCS(=O)(=O)c1nc2ccccc2s1,19%,-12%,0.79µM*,-3%,-19%
O=[N+]([O-])c1c(Nc2cccc(O)c2)cc(Cl)c2nonc12,-1%[1.91 µM],?,/,56µM*,4.2µM*
Nc1c(C(=O)O)sc2nc(-c3ccccc3)c3c(c12)CCCC3,?,?,?,35µM*,?
CCOC(=O)OCC1OC(C#CC(C)(C)C)C=CC1OC(=O)OCC (stereo not given),-3%[10 µM],4%[10 µM],23%[13.5 µM],30%,/
COc1ccc(C(=O)N[C@H](C(=O)OCCCOC(=O)[C@@H](NC(=O)c2ccc(OC)cc2)C(C)C)C(C)C)cc1,/,/,/,/,-16%
C=CCN1C(=O)S/C(=C\c2ccc(N3CCOCC3)cc2C)C1=O,42%,-18%,0.89µM*,-15%,15%
C(=N\Nc1nc2ccccc2s1)/c1ccccn1,0.1µM*,-95%,/,4%,-11%
CS(=O)(=O)c1ccc(N)c(SSc2cc(S(C)(=O)=O)ccc2N)c1,/,/,/,/,0.95µM*
SMILES,RORgamma inh,Gal4-VP16 FLuc,ALDH1A1 block,Sfp PPTase inh,PLK1 PBD block
c1ccc(-c2noc(CN3CCN(c4cnccn4)CC3)n2)cc1,18%,24%,-5%,1%,13µM*
CCN1C(=O)/C(=C2/C=Cc3ccccc3N2CC)SC1=S,1%,11%,1%,-15%,-6%
CN1C/C(=C/c2ccc(B(O)O)cc2)C(=O)/C(=C/c2ccc(B(O)O)cc2)C1,2µM*,4.5µM*,/,?,/
C/C(CC(=O)NCc1ccc(F)cc1)=N\NC(N)=S,13µM*,-25%,?,56µM*,-29%
COc1ccc(C2CC(c3cccs3)n3nc(N)nc3N2)cc1 (stereo not given),?,9%,?,-8%,-22%
CCCN(C(=O)CCl)C1=CCCCC1,-19%,-6%,0.71µM*,16%,-11%
CCc1nc2sc3ccccc3c(=O)c2c(=O)n1Cc1ccco1,-25%,-12%,?,40µM*,?
